Reference: PubChem BioAssay (NCATS)
Inconclusive results are not listed. Active and inactive are the calls of the source. Calls follow the shape of the dose curve; as a rule, active = well fitted inhibition curve with a large enough effect; inconclusive = small, poorly fitted or top-dose-only effect; inactive = flat fitted curve, though single readings scatter.

Experiments:
Assay in all cases: qHTS profiling for inhibitors of Plasmodium falciparum proliferation (AID 504749); also: nearly all actives have a fitted effect of over 60% in size
Settings in all cases: P. falciparum in erythrocytes, SYBR Green DNA, 72 h; series mostly up to 28.7 µM
CP286 = system: CP286
Procedure, shortened: (§1)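 In a 72 h erythrocytic culture (37 C, humidified, 5% CO2) at 2.5% hematocrit and 0.3% starting parasitemia, compounds were tested; SYBR Green I in detergent lysis buffer stained parasite DNA overnight.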

CP291 = system: CP291
Procedure, shortened: as §1

CP297 = system: CP297
Procedure, shortened: as §1

CP305 = system: CP305
Procedure, shortened: as §1

CP315 = system: CP315
Procedure, shortened: as §1

CP325 = system: CP325
Procedure, shortened: as §1

CP329 = system: CP329
Procedure, shortened: as §1

CP335 = system: CP335
Procedure, shortened: as §1

DFO2036 = system: DFO2036
Procedure, shortened: as §1

DIV14 = system: DIV14
Procedure, shortened: as §1

DIV17 = system: DIV17
Procedure, shortened: as §1

DIV30 = system: DIV30
Procedure, shortened: as §1

Dd2 = system: Dd2
Procedure, shortened: as §1

ECU = system: ECU
Procedure, shortened: as §1

FAB9 = system: FAB9
Procedure, shortened: as §1

GB4 = system: GB4
Procedure, shortened: as §1

HB3 = system: HB3
Procedure, shortened: as §1

JCK = system: JCK
Procedure, shortened: as §1

N140 = system: N140
Procedure, shortened: as §1

ICS = system: ICS
Procedure, shortened: as §1

Measured: Potency
Potency is read from the fitted curve at half-maximal effect.

C#C[C@]1(O)CC[C@H]2[C@@H]3CCc4cc(OC)ccc4[C@H]3CC[C@@]21C
not listed: ICS
inactive: all other assays above

COc1ccc(CN(CCN(C)C)c2ncccn2)cc1
active: GB4 9530 nM
inactive: all other assays above

CCCCCCCC/C=C\CCCCCCCCN
inactive: all assays above

CC[C@H](c1ccc(O)cc1)[C@@H](CC)c1ccc(O)cc1
inactive: all assays above

Oc1ccccc1C=NCc1ccccc1
inactive: all assays above

COc1cc(C(=S)N2CCOCC2)ccc1O
inactive: all assays above

Nc1ccc(S(=O)(=O)Nc2cnc3ccccc3n2)cc1
inactive: all assays above

COc1ccc(-c2cc(C(F)F)nn2-c2ccc(S(N)(=O)=O)cc2)cc1F
inactive: all assays above

COP(=O)(OC)OC(c1ccc(Cl)cc1)P(=O)(OC)OC (stereo not given)
inactive: all assays above

O=C(O)c1ccc(S(=O)(=O)N(Cl)Cl)cc1
inactive: all assays above

CCCCCCCCCCCCSCCOCCO
inactive: all assays above

O[C@@H](c1cc(C(F)(F)F)nc2c(C(F)(F)F)cccc12)[C@H]1CCCCN1
active: CP286 112 nM | CP291 151 nM | CP297 107 nM | CP305 213 nM | CP315 169 nM | CP325 135 nM | CP329 269 nM | CP335 107 nM | DFO2036 35.5 nM | DIV14 33.8 nM | DIV17 33.8 nM | DIV30 33.8 nM | Dd2 28.2 nM | ECU 12.6 nM | FAB9 70.8 nM | GB4 26.9 nM | HB3 56.2 nM | ICS 8.9 nM | JCK 17800 nM | N140 10 nM

C=C[C@@]1(C)CC(=O)[C@]2(O)[C@@]3(C)[C@@H](O)CCC(C)(C)[C@@H]3[C@H](O)[C@H](OC(C)=O)[C@@]2(C)O1
inactive: all assays above

CC(C)Cn1cnc2c1c(=O)n(C)c(=O)n2C
inactive: all assays above

CCOc1cc(OCC)c(C(=O)CCC(=O)O)cc1OCC
inactive: all assays above

COc1cc(C(=O)NCc2ccc(OCCN(C)C)cc2)cc(OC)c1OC
inactive: all assays above

Cc1cccc(C)c1NC(=O)c1ccccc1C(=O)O
inactive: all assays above

CCC1Nc2cc(Cl)c(S(N)(=O)=O)cc2S(=O)(=O)N1 (stereo not given)
inactive: all assays above

CC(=O)NC(=O)c1ccccc1O
inactive: all assays above

Nc1ccc(S(=O)(=O)NCc2ccccc2)cc1
inactive: all assays above

CCCN(CCC)S(=O)(=O)c1ccc(C(=O)O)cc1
inactive: all assays above

NCCNC(=O)c1ccc(Cl)cn1
inactive: all assays above

CCc1oc2ccccc2c1C(=O)c1cc(Br)c(O)c(Br)c1
inactive: all assays above

CCNC(=O)/C=C/c1cccc(Br)c1
not listed: DIV14
inactive: all other assays above

COc1cc([C@H]2Oc3cc([C@H]4Oc5cc(O)cc(O)c5C(=O)[C@@H]4O)ccc3O[C@@H]2CO)ccc1O
active: DIV30 19000 nM | ICS 8910 nM
not listed: DIV14 | DIV17 | GB4 | N140
inactive: all other assays above

CC(=O)Nc1ncc([N+](=O)[O-])s1
not listed: DIV17
inactive: all other assays above

OCCOCCN1CCN(C2=Nc3ccccc3Sc3ccccc32)CC1
not listed: DIV14 | Dd2 | ICS
inactive: all other assays above
